Assay results taken from PubChem BioAssay.
Records with an inconclusive call do not appear. Active and inactive are the calls of the source.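 How the source made its calls, unless noted: active means viability at or below 27.92% in each of two runs, the all-compound median minus 4 SD; inconclusive means no clear call, values can overlap the other calls; inactive means the rest.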

Columns and labels:
[1] = Her2 expression decrease, cell viability multiplex – SKBR3 breast tumor cells, AlphaScreen, ATP viability, primary screen (AID 461;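 active means Her2 level under about 52% in both replicate screens, with viability over 70% of control, limit read from the data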;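 on Her2 level: lower value means less Her2 protein in the cells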;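 on viability: percent of carrier control wells set as 100% viability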); conditions: SKBR3 Her2 protein level, 18-24 h, measured here: SKBR3 viability, ATP luminescence, at 10 µM
[2] = biological target: Receptor tyrosine-protein kinase erbB-2 (Homo sapiens) (UniProt P04626); test: as above; conditions: 18-24 h, at 10 µM, stronger effect = lower value
[3] = reduced viability of SK-BR-3 breast cancer cells – cell-based, 24 h, human, pilot screen (AID 572;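 active means viability at or below 10% of carrier control in both of two separate runs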;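 further: compound exposure lasted between 18 and 24 h rather than exactly 24 h; 100% = carrier-treated control wells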); conditions: SK-BR-3 viability, CellTiter-Glo luminescence, at 10 µM, stronger effect = lower value
[4] = HUVEC growth inhibition – cell-based, human, primary screen (AID 575;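 active means viability at or below 30% in both replicate assays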;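 further: 100% = median of untreated cell wells with 0.1% DMSO on each plate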); conditions: HUVEC proliferation, CellTiter-Glo luminescence, 72 h; at 10 µM; stronger effect = lower value
[5] = H69AR cell proliferation blockers – human, duplicate replicates, primary screen (AID 580;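 active means viability at or under a set limit in both replicates, limit being median viability minus 3 SD, cut at about 48% in these data, passing the limit was not always enough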;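 further: 100% = mean luminescence of untreated wells and 0% = no signal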); conditions: H69AR lung tumor cells viability, ATP luminescence, 72 h; at 10 µM; stronger effect = lower value
[6] = MRP1 drug-resistance reversers in H69AR cells – cell-based, doxorubicin co-treatment, pilot screen (AID 601;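 active means viability loss from added drug above about 55%, and viability with drug at most 40%, in both replicates, limit read from the data, passing the limit was not always enough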); conditions: CellTiter-Glo, 72 h, at 10 µM; for differential viability (reversal): stronger effect = higher value
[7] = yeast transport mutant growth inhibition pilot in 384-well plates, post-Golgi transport modulator project (AID 636; in the data active means inhibition above about 31%); conditions: absorbance 615 nm, about 18 h, stronger effect = higher value
[8] = growth suppression of yeast trafficking mutant, preliminary HTS, modulators of trafficking downstream of Golgi apparatus project, 1536-format plate, OD 615 nm (AID 637; in the data active means inhibition above about 30%); conditions: yeast transport mutant growth, absorbance 615 nm, 18 h; stronger effect = higher value
[9] = S. cerevisiae growth inhibition in permissive medium (OD615), pilot counter-assay for S. cerevisiae lifespan shortening project, permissive growth control (AID 705;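 active means growth inhibition above 25% in both replicates, a cutoff set 3 SD above the mean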); conditions: OD615, 24 h, at 10 µM, stronger effect = higher value
[10] = S. cerevisiae growth inhibition in restrictive medium, OD615, pilot screen, restrictive growth control, yeast lifespan reduction project (AID 706;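 active means growth inhibition above a set limit, 3 SD over mean compound inhibition, in both replicates, cut at about 43% in these data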;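 further: modified DeaD lifespan yeast strain shifted to restrictive glucose medium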); conditions: OD615, 48 h, at 10 µM, stronger effect = higher value
[11] = doxorubicin toxicity protection in MRP-1 cells – H69AR cells, CellTiter-Glo, duplicate, MRP-1 activator project, pilot screen (AID 807;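 active means viability increase at or above a cutoff of the median across tested compounds plus 3 SD, cut at about 8.5% in these data, passing the limit was not always enough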;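 further: compound pretreatment 18-22 h then 72 h combined with doxorubicin; 0% = doxorubicin alone and 100% = vehicle without doxorubicin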); conditions: H69AR viability with doxorubicin, CellTiter-Glo luminescence; at 10 µM; stronger effect = higher value
[12] = viability of HCT116 without oncogenic beta-catenin – human colon tumor cells, pilot screen (AID 823;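 active means cell viability at or below a set limit in both duplicate runs, the limit being the all-compound median minus 4 SD, cut at about 23% in these data, passing the limit was not always enough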;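 further: 0% = wells killed by 20 µM Hyamine and 100% = untreated DMSO cell wells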); conditions: HCT116 beta-catenin knockout viability, CellTiter-Glo, 60 h; at 10 µM; stronger effect = lower value
[13] = viability of PTEN-null HCT116 cells – cell-based, HCT116 clonal line, CellTiter-Glo, pilot screen (AID 824); conditions: HCT116 PTEN-deleted viability, 60 h, at 10 µM, stronger effect = lower value;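 further: 0% = 20 µM Hyamine control and 100% = vehicle cell control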
[14] = RAM pathway blockade in budding yeast – dse1pr::URA3 reporter, 5-FOA selection, pilot screen (AID 869;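 active means inhibition over a set limit, the all-compound mean plus 3 SD, in both replicate runs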;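 further: 0% = DMSO wells with no growth and 100% = 10 µM 1-NA-PP1 with full growth; RAM network block rescues cells from 5-FOA so hits raise OD615 growth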); conditions: S. cerevisiae dse1pr::URA3 5-FOA growth, OD615, 2 d; at 10 µM; stronger effect = higher value; strain carries analog-sensitive mutant Cbk1 kinase
[15] = RAM signaling pathway blockade in yeast – S. cerevisiae, Pdr1DBD-CYC8 efflux-inhibited sensitized strain, primary screen (AID 1298;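 active means RAM network inhibition above 8.4% in each of two replicates, 3 SD over the compound average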;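 further: 0% = DMSO untreated cells without growth and 100% = 10 µM 1-NA-PP1 full growth; higher means more yeast growth rescued from 5-FOA killing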); conditions: S. cerevisiae cbk1-as DSE1-URA3 strain, 5-FOA growth OD615, 2 d; at 50 µM; stronger effect = higher value
[16] = H69AR cells + 2 uM doxorubicin, measured here: viability with 2 uM doxorubicin, stronger effect = lower value
[17] = H69AR cells, compound alone cytotoxicity

Receptor tyrosine-protein kinase erbB-2 (Homo sapiens), sequence (P04626 whole entry, looked up): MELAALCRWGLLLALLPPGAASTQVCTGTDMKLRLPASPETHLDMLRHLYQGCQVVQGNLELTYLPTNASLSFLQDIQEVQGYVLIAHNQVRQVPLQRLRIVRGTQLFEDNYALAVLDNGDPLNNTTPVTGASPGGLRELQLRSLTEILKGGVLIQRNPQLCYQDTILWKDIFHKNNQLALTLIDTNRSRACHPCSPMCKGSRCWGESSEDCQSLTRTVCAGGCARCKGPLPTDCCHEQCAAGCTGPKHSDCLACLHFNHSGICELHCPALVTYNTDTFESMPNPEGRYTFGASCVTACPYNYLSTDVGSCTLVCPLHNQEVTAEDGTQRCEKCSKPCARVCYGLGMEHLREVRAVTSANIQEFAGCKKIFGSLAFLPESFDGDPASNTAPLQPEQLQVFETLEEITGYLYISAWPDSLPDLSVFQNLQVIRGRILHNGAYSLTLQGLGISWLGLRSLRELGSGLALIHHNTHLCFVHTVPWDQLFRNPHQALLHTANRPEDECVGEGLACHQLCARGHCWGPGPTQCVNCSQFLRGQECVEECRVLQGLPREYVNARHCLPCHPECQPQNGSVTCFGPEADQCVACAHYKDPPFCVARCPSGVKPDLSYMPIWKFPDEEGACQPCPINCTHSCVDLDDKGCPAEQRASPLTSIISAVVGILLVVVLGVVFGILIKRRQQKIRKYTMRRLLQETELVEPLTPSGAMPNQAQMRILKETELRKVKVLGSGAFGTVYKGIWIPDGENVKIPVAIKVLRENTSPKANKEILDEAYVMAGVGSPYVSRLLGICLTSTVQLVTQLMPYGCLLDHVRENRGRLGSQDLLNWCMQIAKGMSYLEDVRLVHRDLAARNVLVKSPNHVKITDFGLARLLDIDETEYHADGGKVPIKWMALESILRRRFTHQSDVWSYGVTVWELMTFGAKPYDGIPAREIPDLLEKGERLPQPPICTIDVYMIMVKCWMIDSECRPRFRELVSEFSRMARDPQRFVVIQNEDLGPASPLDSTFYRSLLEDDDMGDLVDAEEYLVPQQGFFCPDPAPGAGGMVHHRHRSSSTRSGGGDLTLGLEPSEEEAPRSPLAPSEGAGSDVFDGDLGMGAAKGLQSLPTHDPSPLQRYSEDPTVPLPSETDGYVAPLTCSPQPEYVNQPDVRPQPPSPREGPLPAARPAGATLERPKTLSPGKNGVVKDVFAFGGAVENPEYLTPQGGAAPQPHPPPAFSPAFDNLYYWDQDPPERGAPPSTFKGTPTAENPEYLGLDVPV

Row | Compound | viability [1] | Her2 level [2] | viability [3] | viability [4] | viability [5] | differential viability (reversal) ([6]; H69AR cells + 2 uM doxorubicin) | viability [6, 16] | viability [6, 17] | inhibition [7] | inhibition [8] | growth inhibition [9] | growth inhibition [10] | viability increase [11] | viability [12] | viability [13] | inhibition [14] | RAM network inhibition [15]
1 | CC(=O)NC(CCS(C)(=O)=O)C(=O)Nc1cccc(C)c1 (stereo not drawn) | 88.5% | 121% (inactive) | 88.5% (inactive) | 89.3% (inactive) | 94.1% (inactive) | 1.42% (inactive) | 92.7% | 94.1% | 1.87% (inactive) | 1.83% (inactive) | -12.4% (inactive) | -11.9% (inactive) | 0.75% (inactive) | 103% (inactive) | 100% (inactive) | 1.04% (inactive) | 2.51% (inactive)
2 | CC1(C)CC(=O)C(C=NCCO)=C(O)C1 | 100% | 97.5% (inactive) | 100% (inactive) | 113% (inactive) | 91.2% (inactive) | 2.35% (inactive) | 88.9% | 91.2% | -6.08% (inactive) | 5.83% (inactive) | 5.08% (inactive) | -3.12% (inactive) | 1.5% (inactive) | 102% (inactive) | 101% (inactive) | 1.19% (inactive) | 2.26% (inactive)
3 | Cc1ccc(C(=O)CC2(O)C(=O)N(C)c3ccc(Br)cc32)c(C)c1 (stereo not drawn) | 85% | 88.5% (inactive) | 85% (inactive) | 77.7% (inactive) | 75% (inactive) | -16.9% (inactive) | 91.9% | 75% | -4.13% (inactive) | -0.83% (inactive) | 2.26% (inactive) | 9.8% (inactive) | -4.61% (inactive) | 71.5% (inactive) | 74.7% (inactive) | 2.44% (inactive) | 4.59% (inactive)
4 | O=S(=O)(c1ccccc1)N1CCN(S(=O)(=O)c2ccccc2)C1 | 83.5% | 102% (inactive) | 83.5% (inactive) | 97.5% (inactive) | 95.8% (inactive) | 7.07% (inactive) | 88.7% | 95.8% | -3.21% (inactive) | -4.5% (inactive) | -7.65% (inactive) | 6.15% (inactive) | -1.27% (inactive) | 93.8% (inactive) | 93.5% (inactive) | -0.14% (inactive) | 3.22% (inactive)
5 | Cc1ccc(-n2ncc3c(=O)[nH]c(SC(C)C)nc32)cc1 | 93% | 104% (inactive) | 93% (inactive) | 84.9% (inactive) | 80.1% (inactive) | 11.3% (inactive) | 68.7% | 80.1% | -4.4% (inactive) | -6% (inactive) | -3.77% (inactive) | -5.77% (inactive) | -3.9% (inactive) | 98.4% (inactive) | 87.4% (inactive) | 3.35% (inactive) | 4.11% (inactive)
6 | CS(=O)(=O)N(Cc1ccco1)CC(O)Cn1c2ccccc2c2ccccc21 (stereo not drawn) | 93.5% | 71.5% (inactive) | 93.5% (inactive) | 76.8% (inactive) | 80.5% (inactive) | -2.92% (inactive) | 83.4% | 80.5% | -3.9% (inactive) | -4.5% (inactive) | -6.72% (inactive) | -1.61% (inactive) | -4.51% (inactive) | 72.2% (inactive) | 74.5% (inactive) | 1.9% (inactive) | 1.64% (inactive)
7 | CCCOc1ccc(N2CC(C(=O)Nc3ccc4c(c3)OCO4)CC2=O)cc1 (stereo not drawn) | 107% | 94% (inactive) | 107% (inactive) | 79.3% (inactive) | 86.4% (inactive) | -9.04% (inactive) | 95.4% | 86.4% | -4.13% (inactive) | -1.67% (inactive) | -11.2% (inactive) | 12.3% (inactive) | -2.44% (inactive) | 107% (inactive) | 102% (inactive) | 2.89% (inactive) | 2.77% (inactive)
8 | CCOC(=O)c1c(C)n(OCc2ccccc2)c2ccc3c(no[n+]3[O-])c12 | 60% | 78.5% (inactive) | 60% (inactive) | 64.8% (inactive) | 52.9% (inactive) | -14.2% (inactive) | 67.1% | 52.9% | -3.24% (inactive) | -2.95% (inactive) | -12.4% (inactive) | -11.1% (inactive) | -3.24% (inactive) | 62.8% (inactive) | 62.9% (inactive) | 1.99% (inactive) | 5.8% (inactive)
9 | COc1ccc(OC)c(C(=O)c2ccc(C(=O)O)cc2)c1 | 120% | 107% (inactive) | 120% (inactive) | 87.2% (inactive) | 103% (inactive) | 6.11% (inactive) | 96.5% | 103% | -3.73% (inactive) | 1.94% (inactive) | -10.1% (inactive) | -16.1% (inactive) | 0.88% (inactive) | 105% (inactive) | 103% (inactive) | 1.67% (inactive) | 0.12% (inactive)
10 | CCCCCOc1ccc(C2NC(=O)NC2=O)cc1 (stereo not drawn) | 97% | 109% (inactive) | 97% (inactive) | 102% (inactive) | 106% (inactive) | 18.2% (inactive) | 88.1% | 106% | -4.93% (inactive) | -3.5% (inactive) | -7.17% (inactive) | -19.9% (inactive) | -1.63% (inactive) | 101% (inactive) | 94.5% (inactive) | 0.245% (inactive) | 1.57% (inactive)
11 | COc1ccc(OC)c(C2C(C(=O)Nc3ccc(F)cc3)=C(C)Nc3nc(CCCO)nn32)c1 (stereo not drawn) | 101% | 120% (inactive) | 101% (inactive) | 91% (inactive) | 101% (inactive) | 5.54% (inactive) | 95.4% | 101% | 0.13% (inactive) | -0.83% (inactive) | -9.55% (inactive) | 7.19% (inactive) | -0.62% (inactive) | 99.6% (inactive) | 99.1% (inactive) | -1.06% (inactive) | -0.42% (inactive)
12 | CCOC(=O)N1CCN(c2cc(=O)n(-c3cccc(Br)c3)c(=O)[nH]2)CC1 | 99.5% | 108% (inactive) | 99.5% (inactive) | 94.4% (inactive) | 103% (inactive) | 17.2% (inactive) | 85.5% | 103% | -3.2% (inactive) | -1.8% (inactive) | -9.72% (inactive) | -24.3% (inactive) | -2.79% (inactive) | 108% (inactive) | 93.5% (inactive) | 3.14% (inactive) | 3.07% (inactive)
13 | CCOc1ccc2nc(N3CCC(C(=O)N4CCN(C5CCCCC5)CC4)CC3)sc2c1 | 83% | 83.5% (inactive) | 83% (inactive) | 98.6% (inactive) | 95.7% (inactive) | 8.46% (inactive) | 87.2% | 95.7% | -1.33% (inactive) | -4.1% (inactive) | -0.545% (inactive) | 8.85% (inactive) | -3.43% (inactive) | 55.6% (inactive) | 70.3% (inactive) | 1.22% (inactive) | 0.6% (inactive)
14 | Cc1[nH]c2ccccc2c(=O)c1CN1CCCCC1 | 99% | 103% (inactive) | 99% (inactive) | 101% (inactive) | 90.5% (inactive) | -0.56% (inactive) | 91.1% | 90.5% | -4.29% (inactive) | -3.67% (inactive) | -17.1% (inactive) | -15.9% (inactive) | -0.38% (inactive) | 97.3% (inactive) | 105% (inactive) | 0.515% (inactive) | -0.21% (inactive)
15 | COC(=O)Cn1c(CN2CCN(c3ccccc3F)CC2)nc2c1c(=O)n(C)c(=O)n2C | 104% | 95% (inactive) | 104% (inactive) | 95.3% (inactive) | 93.8% (inactive) | 6.45% (inactive) | 87.3% | 93.8% | -3.73% (inactive) | 3.33% (inactive) | -7.25% (inactive) | -1.94% (inactive) | 0.3% (inactive) | 97.4% (inactive) | 90.1% (inactive) | 2.47% (inactive) | 6.25% (inactive)
16 | CCCC(=O)N1CC(=O)Nc2ccc(C)cc2C1c1ccc(F)cc1 (stereo not drawn) | 86% | 101% (inactive) | 86% (inactive) | 79.9% (inactive) | 97.4% (inactive) | 20.3% (inactive) | 77.1% | 97.4% | -2% (inactive) | 0.16% (inactive) | -8.09% (inactive) | -8.8% (inactive) | -3.73% (inactive) | 82.2% (inactive) | 84.2% (inactive) | 1.42% (inactive) | 2.82% (inactive)
17 | Cc1cc(OCC(=O)NCCO)cc(C)c1Cl | 99% | 120% (inactive) | 99% (inactive) | 76% (inactive) | 96.4% (inactive) | 8.84% (inactive) | 87.6% | 96.4% | 1.56% (inactive) | -1.67% (inactive) | -15% (inactive) | 0.385% (inactive) | -0.21% (inactive) | 99.1% (inactive) | 99.6% (inactive) | 1.37% (inactive) | 6.24% (inactive)
18 | CCN1CCN(C(=O)C2CCN(C(=O)c3cc4sccc4n3CC)CC2)CC1 | 104% | 104% (inactive) | 104% (inactive) | 115% (inactive) | 83% (inactive) | -15.3% (inactive) | 98.3% | 83% | -5.07% (inactive) | 3.67% (inactive) | -13.3% (inactive) | -13.5% (inactive) | -1.69% (inactive) | 105% (inactive) | 95.5% (inactive) | 0.53% (inactive) | 0.58% (inactive)
19 | O=C(OCCN(CCOC(=O)c1ccncc1)S(=O)(=O)c1cccs1)c1ccncc1 | 102% | 75.5% (inactive) | 102% (inactive) | 99.2% (inactive) | 104% (inactive) | 6.43% (inactive) | 97.3% | 104% | -1.64% (inactive) | 1.75% (inactive) | 4.38% (inactive) | 1.04% (inactive) | -2.14% (inactive) | 102% (inactive) | 97% (inactive) | 1.63% (inactive) | 4.78% (inactive)
